The panel holds about 79,000 compounds, 15% with a hit somewhere; the sample as a whole holds those more often. The source made the active and inactive calls. Cut-off read from the data, not from the text of the source: active = growth inhibition above about 70%; inactive = the rest.
How the values were obtained:
[1] = NCI Yeast Anticancer Drug Screen. Data for the rad52 strain (AID 147);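 note: 0% = growth of vehicle-treated control cultures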; conditions: S. cerevisiae rad52 mutant growth inhibition, hits give high values
Method in brief: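 Compounds are applied to a genetically defined yeast strain lacking normal DNA damage repair, and inhibition of growth is expressed relative to cultures given vehicle only.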

[2] = NCI Yeast Anticancer Drug Screen. Data for the wt1 strain (AID 149);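 note: 0% = growth of vehicle-treated wt1 cultures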; conditions: S. cerevisiae wt1 strain (SPY 50644) growth inhibition, hits give high values
Method in brief: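 Measured: growth of wt1 yeast under compound versus vehicle treatment, reported as inhibition.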

[3] = NCI Yeast Anticancer Drug Screen. Data for the rad50EPP+ strain (AID 151);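 note: 0% = growth of vehicle-treated control cultures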; conditions: S. cerevisiae rad50 mutant strain, hits give high values
Method in brief: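 Compounds were applied to the rad50EPP+ yeast strain, which bears a defined DNA repair alteration, and growth inhibition was determined relative to vehicle-treated cultures.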

[4] = NCI Yeast Anticancer Drug Screen. Data for the rad50 strain (AID 155);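 note: 0% = growth of vehicle-only cultures of the same strain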; conditions: S. cerevisiae rad50 strain growth inhibition, hits give high values
Method in brief: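 Growth of the mutant yeast was measured after compound exposure and referenced to vehicle-treated cultures.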

[5] = NCI Yeast Anticancer Drug Screen. Data for the mec2-1 strain (AID 157); conditions: S. cerevisiae mec2-1 strain, hits give high values
Method in brief: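 Strain: mec2-1 (DNA repair/cell cycle alteration). Compound exposure, then growth measured; inhibition expressed relative to vehicle.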

[6] = NCI Yeast Anticancer Drug Screen. Data for the rad14 strain (AID 159);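 note: 0% = growth of vehicle-treated control cultures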; conditions: S. cerevisiae rad14 strain growth inhibition, hits give high values
Method in brief: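 Here, inhibition of yeast growth was measured after compound exposure, using a strain with a genetic defect in DNA damage repair and vehicle-treated cultures as the reference.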

[7] = NCI Yeast Anticancer Drug Screen. Data for the sgs1 mgt1 strain (AID 161);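 note: 0% = growth of cultures given vehicle only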; conditions: S. cerevisiae sgs1 mgt1 strain, hits give high values
Method in brief: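 Test agents were incubated with a DNA-repair-mutant yeast strain. Growth was then read and compared against vehicle-treated controls.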

[8] = NCI Yeast Anticancer Drug Screen. Data for the CLN2oe strain (AID 163);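 note: 0% = growth of vehicle-only control cultures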; conditions: S. cerevisiae CLN2oe strain, hits give high values
Method in brief: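 Growth of a genetically modified yeast strain is measured after compound exposure and compared with cultures given vehicle alone.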

[9] = NCI Yeast Anticancer Drug Screen. Data for the cln2 rad14 strain (AID 165);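 note: 0% = growth equal to vehicle treated cultures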; conditions: S. cerevisiae cln2 rad14 strain, hits give high values
Method in brief: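 Compounds are applied to the cln2 rad14 yeast strain, and growth is then compared with that of vehicle-treated cultures to give inhibition.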

[10] = NCI Yeast Anticancer Drug Screen. Data for the bub3 strain (AID 167); conditions: S. cerevisiae bub3 mutant strain, hits give high values
Method in brief: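 Whole-cell yeast assay. The mutant strain was incubated with compounds, and growth inhibition was determined by comparison with vehicle-treated cells.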

[11] = NCI Yeast Anticancer Drug Screen. Data for the wt2 strain (AID 169);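 note: 0% = growth of vehicle-treated yeast cultures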; conditions: S. cerevisiae wt2 strain growth inhibition, hits give high values
Method in brief: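 This strain belongs to a panel of yeast strains with defined genetic alterations in DNA damage repair or cell cycle control. Compounds are applied, and growth inhibition is measured against vehicle-treated cultures.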

[12] = NCI Yeast Anticancer Drug Screen. Data for the mlh1 strain (AID 171);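 note: 0% = growth of vehicle-treated control cultures of the same strain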; conditions: S. cerevisiae mlh1 strain growth inhibition, hits give high values
Method in brief: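 Growth of the mutant yeast strain after compound exposure, expressed as inhibition relative to vehicle-only controls.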

[13] = NCI Yeast Anticancer Drug Screen. Data for the sgs1 strain (AID 173);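 note: 0% = growth of vehicle-only control cultures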; conditions: S. cerevisiae sgs1 mutant, hits give high values
Method in brief: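 Growth of a yeast strain bearing a defined genetic alteration is measured after compound treatment. Inhibition is expressed relative to vehicle-only controls.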

[14] = NCI Yeast Anticancer Drug Screen. Data for the mlh1 rad18 strain (AID 175); conditions: S. cerevisiae mlh1 rad18 strain growth inhibition, hits give high values
Method in brief: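 Read-out is yeast growth inhibition, calculated against vehicle-only controls. The compound was applied to a strain engineered with DNA damage repair alterations.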

[15] = NCI Yeast Anticancer Drug Screen. Data for the rad18 strain (AID 177); conditions: S. cerevisiae rad18 mutant growth inhibition, hits give high values
Method in brief: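 Growth of the mutant yeast strain after compound exposure, normalised to vehicle-only cultures.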

[16] = at 5.0 µM (retest, dose inferred, filed as 0.5)
[17] = at 50.0 µM (retest, dose inferred, filed as 5.0)

Measured: growth inhibition

CCCCCCCCN1C(=O)c2ccccc2C1=O
active: [7]; at 50.0 µM 78.7% | [10]; at 50.0 µM 89.5% | [14]; at 50.0 µM 91%
inactive: [1]; at 1.2 µM 0% | [1]; at 3.7 µM 0% | [1]; at 11.0 µM 5% | [1]; at 33.0 µM 10% | [1]; at 100.0 µM 6% | [2]; at 1.2 µM -2% | [2]; at 3.7 µM -1% | [2]; at 11.0 µM -1% | [2]; at 33.0 µM -4% | [2]; at 100.0 µM -6% | [3]; at 1.2 µM 2% | [3]; at 3.7 µM 9% | [3]; at 11.0 µM 14% | [3]; at 33.0 µM 18% | [3]; at 100.0 µM 42% | [4]; at 1.2 µM 0% | [4]; at 3.7 µM 3% | [4]; [16] 20% | [4]; at 11.0 µM 6% | [4]; at 33.0 µM 10% | [4]; [17] 15% | [4]; at 50.0 µM 39.5% | [4]; at 100.0 µM -2% | [5]; at 1.2 µM -3% | [5]; at 3.7 µM -4% | [5]; [16] -7% | [5]; at 11.0 µM -5% | [5]; at 33.0 µM -4% | [5]; [17] 13% | [5]; at 50.0 µM 50% | [5]; at 100.0 µM 0% | [6]; at 1.2 µM -2% | [6]; at 3.7 µM 0% | [6]; at 11.0 µM 6% | [6]; at 33.0 µM 14% | [6]; at 100.0 µM 18% | [7]; [16] 1% | [7]; [17] 36% | [8]; at 1.2 µM -2% | [8]; at 3.7 µM 0% | [8]; at 11.0 µM -1% | [8]; at 33.0 µM -2% | [8]; at 100.0 µM -1% | [9]; [16] -15% | [9]; [17] -7% | [9]; at 50.0 µM -91.1% | [10]; at 1.2 µM 2% | [10]; at 3.7 µM 4% | [10]; [16] 8% | [10]; at 11.0 µM 21% | [10]; at 33.0 µM 39% | [10]; [17] 40% | [10]; at 100.0 µM 50% | [11]; at 1.2 µM -2% | [11]; at 3.7 µM -3% | [11]; at 11.0 µM -4% | [11]; at 33.0 µM -5% | [11]; at 100.0 µM -4% | [12]; at 1.2 µM 0% | [12]; at 3.7 µM 0% | [12]; at 11.0 µM 3% | [12]; at 33.0 µM 7% | [12]; at 100.0 µM 14% | [13]; at 1.2 µM -3% | [13]; at 3.7 µM -1% | [13]; at 11.0 µM 0% | [13]; at 33.0 µM 4% | [13]; at 100.0 µM 13% | [14]; [16] -2% | [14]; [17] 62% | [15]; at 1.2 µM -2% | [15]; at 3.7 µM -3% | [15]; at 11.0 µM -2% | [15]; at 33.0 µM 4% | [15]; at 100.0 µM 14%

COc1ccc(N2C(=O)CC(Cl)C2=O)cc1 (stereo unspecified)
inactive: [1]; at 1.2 µM -10% | [1]; at 3.7 µM -9% | [1]; at 11.0 µM 10% | [2]; at 1.2 µM -1% | [2]; at 3.7 µM 10% | [2]; at 11.0 µM 16% | [3]; at 1.2 µM -9% | [3]; at 3.7 µM -18% | [3]; at 11.0 µM 22% | [3]; at 33.0 µM 66% | [4]; at 1.2 µM -16% | [4]; at 3.7 µM -11% | [4]; [16] -128% | [4]; at 11.0 µM 15% | [5]; at 1.2 µM -7% | [5]; at 3.7 µM -5% | [5]; [16] -44% | [5]; at 11.0 µM -6% | [5]; at 33.0 µM 64% | [5]; [17] 36% | [6]; at 1.2 µM -6% | [6]; at 3.7 µM 1% | [6]; at 11.0 µM 13% | [7]; [16] -56% | [7]; [17] 59% | [8]; at 1.2 µM -12% | [8]; at 3.7 µM -12% | [8]; at 11.0 µM -12% | [8]; at 33.0 µM 0% | [9]; [16] -60% | [9]; [17] 8% | [10]; at 1.2 µM -15% | [10]; at 3.7 µM -8% | [10]; [16] -75% | [10]; at 11.0 µM 1% | [10]; [17] 69% | [11]; at 1.2 µM -4% | [11]; at 3.7 µM -1% | [11]; at 11.0 µM 37% | [12]; at 1.2 µM -14% | [12]; at 3.7 µM -10% | [12]; at 11.0 µM -10% | [12]; at 33.0 µM 40% | [13]; at 1.2 µM -3% | [13]; at 3.7 µM 0% | [13]; at 11.0 µM 24% | [14]; [16] -137% | [14]; [17] 32% | [15]; at 1.2 µM -12% | [15]; at 3.7 µM -10% | [15]; at 11.0 µM 1% | [15]; at 33.0 µM 38%
active: [1]; at 33.0 µM 80% | [1]; at 100.0 µM 99% | [2]; at 33.0 µM 70% | [2]; at 100.0 µM 100% | [3]; at 100.0 µM 99% | [4]; at 33.0 µM 79% | [4]; [17] 96% | [4]; at 50.0 µM 99.2% | [4]; at 100.0 µM 99% | [5]; at 50.0 µM 99.5% | [5]; at 100.0 µM 100% | [6]; at 33.0 µM 98% | [6]; at 100.0 µM 100% | [7]; at 50.0 µM 95.5% | [8]; at 100.0 µM 78% | [9]; at 50.0 µM 97% | [10]; at 33.0 µM 92% | [10]; at 50.0 µM 97.9% | [10]; at 100.0 µM 100% | [11]; at 33.0 µM 99% | [11]; at 100.0 µM 100% | [12]; at 100.0 µM 100% | [13]; at 33.0 µM 93% | [13]; at 100.0 µM 99% | [14]; at 50.0 µM 97.1% | [15]; at 100.0 µM 99%

From PubChem BioAssay (NCI)
